The text below walks through data of PubChem BioAssay.

For assay [1], the system named is Wnt5a (protein binding on small-molecule microarray). As to the kind of experiment: Wnt5a binders on small-molecule microarray, primary screen, biophysical, 635/667 nm fluorescence (AID 1142).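 Also: fluorescence read at 667 nm with signal to noise per printed feature.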 The following applies: 635 nm fluorescence, higher = more signal.
Assay [2] is described as follows: cell viability in Huh7 cells, primary screen, cytotoxicity control for HCV replication inhibitor project, CellTiter-Glo luminescence, basal, 48 h (AID 1143).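 Also: Huh7 hepatoma cells carrying a hepatitis C replication reporter with no stimulus; test concentration not given here.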 The conditions noted are these: Huh7 HCV replicon, higher = more signal, called active from +8 up or from −8 down. Background: In ATP-based viability assays light output follows the ATP content of the culture.

A short description of assay [3]: P. aeruginosa biofilm formation inhibitors, primary screen, PAO1 strain, BacTiter-Glo luminescence, LB-PBS (AID 1144). The conditions noted are these: 12 h, higher = more signal.
A short description of assay [4]: CREB reporter modulators without forskolin, primary screen, cell-based, PC12, CRE-LacZ reporter, unstimulated (AID 1145). The conditions noted are these: no forskolin, luminescence, 4.5 h, higher = more signal, called active from +8 up or from −8 down.
The nature of assay [5]: CREB reporter modulators under forskolin, primary screen, cell-based, PC12, CRE-LacZ reporter, forskolin-stimulated (AID 1146).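 Also: PC12 cells with 6xCRE LacZ reporter stimulated by forskolin 10 µM; beta-galactosidase reporter signal reflecting CREB driven transcription.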 The following applies: luminescence, 4.5 h, higher = more signal, called active from +8 up or from −8 down.
The target of assay [6] is Streptavidin (Streptomyces avidinii) (UniProt P22629). As to the kind of experiment: streptavidin binders on small-molecule microarray, primary screen, artefact control for SMM compound annotation, biophysical, 635/667 nm fluorescence (AID 1147).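 Also: signal reflects streptavidin binding to arrayed compounds as a control protein.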 The conditions noted are these: streptavidin binding, higher = more signal.
Chain of Streptavidin (Streptomyces avidinii) (P22629 whole entry, looked up): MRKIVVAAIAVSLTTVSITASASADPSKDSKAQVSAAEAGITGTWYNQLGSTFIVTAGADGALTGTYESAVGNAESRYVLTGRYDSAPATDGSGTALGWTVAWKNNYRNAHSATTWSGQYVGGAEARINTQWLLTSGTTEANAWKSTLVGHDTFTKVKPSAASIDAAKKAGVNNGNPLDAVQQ
Assay [7] in a line: small-molecule binders of probe aInhba, primary screen, biochemical, small-molecule microarray, 635/667 nm fluorescence (AID 1148).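 Also: score merges 667nm spot fluorescence with signal-to-noise for antibody binding to printed compounds.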 The following applies: higher = more signal.
Assay [8] addresses Torsin-1A (Homo sapiens) (UniProt O14656). Kind of assay: torsin A binders from cell lysate, primary screen, small-molecule microarray, wild-type, 635/667 nm (AID 1149). The following applies: COS7 hTOR1A-WT lysate, 635 nm fluorescence, higher = more signal.
For assay [9] the target is unchanged. As to the kind of experiment: small-molecule binders of mutant TOR1A in lysate, primary screen, cell lysate, small-molecule microarray, COS7 lysate, 635/667 nm fluorescence (AID 1150).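 Also: score pools 667 nm emission and signal to noise measuring lysate protein binding.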 The conditions noted are these: COS7 hTOR1A mutant lysate, 635 nm fluorescence, higher = more signal.
Assay [10] relates to Sonic hedgehog protein (Shh). Kind of assay: small-molecule binders of Shh protein, primary screen, biochemical, small-molecule microarray, 635/667 nm fluorescence (AID 1151).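 Also: Shh protein binding to compounds spotted on small-molecule microarray slides; score combines spot fluorescence intensity with signal-to-noise across triplicate slides.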 The conditions noted are these: small-molecule microarray binding, 635 nm fluorescence; higher = more signal.
A short description of assay [11]: E. coli DRC41 culture turbidity changes, primary screen, E. coli filamentation inducer project, strain DRC41, OD650, 48 h (AID 1152).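 Also: E. coli MC1000 strain DRC41 lacking acrAB efflux pump and sulA.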 The following applies: E. coli DRC41 (acrAB sulA), higher = more signal, called active from +8 up or from −8 down.
Assay [12] is described as follows: small-molecule binders of probe aLefty1, primary screen, biochemical, small-molecule microarray, 635/667 nm fluorescence (AID 1153).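 Also: score merges spot fluorescence with signal-to-noise ratio from the scanned slide images.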 The following applies: higher = more signal.
A short description of assay [13]: PSAC antagonists in infected red cells, primary screen, cell-based, P. falciparum Indochina, OD700, 1 h (AID 1154). The conditions noted are these: P. falciparum Indochina infected RBC osmotic lysis, higher = more signal, called active from +8 up or from −8 down.
Assay [14] can be described thus: PSAC antagonists in infected red cells, primary screen, cell-based, P. falciparum Indochina, OD700, 2 h (AID 1155).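 Also: lysis reports solute entry through the parasite surface anion channel PSAC; channel blockers reduce lysis of infected cells.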 The following applies: P. falciparum Indochina infected erythrocytes, osmotic lysis OD700; higher = more signal, called active from +8 up or from −8 down.
The nature of assay [15]: osmotic lysis modulators in infected erythrocytes, primary screen, PSAC antagonist project, cell-based, P. falciparum Indochina, OD700, 3 h (AID 1156). The conditions noted are these: higher = more signal, called active from +8 up or from −8 down.
Assay [16] can be described thus: PSAC antagonists in infected red cells, primary screen, cell-based, P. falciparum Indochina, OD700, 18 h (AID 1157). The following applies: P. falciparum Indochina infected erythrocytes, osmotic lysis OD700, 18 h; higher = more signal, called active from +8 up or from −8 down.
Assay [17] can be described thus: modulators of S6 phosphorylation in cells, primary screen, cell-based, A549, cytoblot, luminescence, serum-stimulated (AID 1158).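 Also: serum-stimulated A549 lung adenocarcinoma cells; signal is phosphorylated S6 detected by cytoblot immunostaining with HRP secondary.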 The following applies: A549 phospho-S6 cytoblot, 5 h, higher = more signal.
Assay [18] deals with NADPH oxidase 2 (Homo sapiens) (UniProt P04839). Kind of assay: NOX2-dependent H2O2 signal modulators, primary screen, NOX inhibitor project, cell-based, HEK293-NOX2, PMA-stimulated, Amplex Red fluorescence (AID 1159). Also: test concentration not given here. The following applies: 45 min, higher = more signal, called active from +8 up or from −8 down.
Chain of NADPH oxidase 2 (Homo sapiens) (P04839 whole entry, looked up): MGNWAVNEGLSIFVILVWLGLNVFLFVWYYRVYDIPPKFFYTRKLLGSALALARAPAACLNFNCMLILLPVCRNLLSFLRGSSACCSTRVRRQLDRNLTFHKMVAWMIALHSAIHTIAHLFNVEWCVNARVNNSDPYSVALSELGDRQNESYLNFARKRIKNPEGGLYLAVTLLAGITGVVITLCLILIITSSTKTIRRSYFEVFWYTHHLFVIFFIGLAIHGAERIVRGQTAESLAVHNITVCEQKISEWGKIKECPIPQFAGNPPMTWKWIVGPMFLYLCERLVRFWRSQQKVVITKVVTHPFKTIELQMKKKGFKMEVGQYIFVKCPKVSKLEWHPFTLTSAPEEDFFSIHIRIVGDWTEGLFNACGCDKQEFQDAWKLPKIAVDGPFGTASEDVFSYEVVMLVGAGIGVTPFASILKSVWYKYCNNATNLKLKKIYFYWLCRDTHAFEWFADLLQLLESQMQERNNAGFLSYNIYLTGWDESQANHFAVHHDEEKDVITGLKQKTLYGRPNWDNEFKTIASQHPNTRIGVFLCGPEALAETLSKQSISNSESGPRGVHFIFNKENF
Assay [19] addresses NADPH oxidase 4 (Homo sapiens) (UniProt Q9NPH5). Kind of assay: NOX4-dependent H2O2 signal modulators, primary screen, NOX inhibitor project, cell-based, HEK293-NOX4, tetracycline-induced, Amplex Red fluorescence (AID 1160). The following applies: 45 min, higher = more signal, called active from +8 up or from −8 down.
Assay [20] addresses NADPH oxidase 5 (Homo sapiens) (UniProt Q96PH1). As to the kind of experiment: NOX5-dependent H2O2 signal modulators, primary screen, NOX inhibitor project, cell-based, HEK293-NOX5, Amplex Red fluorescence (AID 1161). The conditions noted are these: HEK293-NOX5, ionomycin, 45 min, higher = more signal.

Calls of active or inactive are those of the source. Unless noted, no rule for the calls is given here.

Chain of Torsin-1A (Homo sapiens) (O14656 whole entry, looked up): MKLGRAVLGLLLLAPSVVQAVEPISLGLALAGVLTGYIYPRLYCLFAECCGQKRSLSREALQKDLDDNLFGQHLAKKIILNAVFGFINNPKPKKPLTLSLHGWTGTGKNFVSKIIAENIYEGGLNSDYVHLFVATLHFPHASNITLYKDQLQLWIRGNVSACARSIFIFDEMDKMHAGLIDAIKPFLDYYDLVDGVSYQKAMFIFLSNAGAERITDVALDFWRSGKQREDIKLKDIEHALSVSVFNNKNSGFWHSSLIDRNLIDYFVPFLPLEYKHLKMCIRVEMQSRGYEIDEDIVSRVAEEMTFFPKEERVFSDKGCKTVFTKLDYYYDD
Chain of NADPH oxidase 5 (Homo sapiens) (Q96PH1 whole entry, looked up): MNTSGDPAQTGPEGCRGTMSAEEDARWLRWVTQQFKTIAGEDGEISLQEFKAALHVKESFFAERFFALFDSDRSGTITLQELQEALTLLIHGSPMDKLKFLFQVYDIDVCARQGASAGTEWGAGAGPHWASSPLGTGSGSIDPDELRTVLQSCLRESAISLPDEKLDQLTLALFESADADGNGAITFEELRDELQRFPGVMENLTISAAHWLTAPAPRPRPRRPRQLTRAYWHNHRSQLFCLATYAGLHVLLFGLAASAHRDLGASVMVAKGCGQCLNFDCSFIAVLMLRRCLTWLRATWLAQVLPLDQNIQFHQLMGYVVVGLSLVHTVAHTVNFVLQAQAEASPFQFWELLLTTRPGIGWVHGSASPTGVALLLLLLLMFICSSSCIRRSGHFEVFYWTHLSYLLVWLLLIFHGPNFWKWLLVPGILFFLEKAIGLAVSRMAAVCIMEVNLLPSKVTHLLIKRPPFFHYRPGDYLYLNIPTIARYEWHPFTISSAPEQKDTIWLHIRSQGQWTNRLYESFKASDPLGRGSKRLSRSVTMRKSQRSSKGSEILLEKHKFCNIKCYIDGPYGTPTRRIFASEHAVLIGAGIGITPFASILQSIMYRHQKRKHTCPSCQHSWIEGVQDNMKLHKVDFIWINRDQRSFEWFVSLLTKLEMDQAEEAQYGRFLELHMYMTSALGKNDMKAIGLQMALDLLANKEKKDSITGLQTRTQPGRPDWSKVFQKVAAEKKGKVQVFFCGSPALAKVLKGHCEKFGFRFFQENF
Chain of NADPH oxidase 4 (Homo sapiens) (Q9NPH5 whole entry, looked up): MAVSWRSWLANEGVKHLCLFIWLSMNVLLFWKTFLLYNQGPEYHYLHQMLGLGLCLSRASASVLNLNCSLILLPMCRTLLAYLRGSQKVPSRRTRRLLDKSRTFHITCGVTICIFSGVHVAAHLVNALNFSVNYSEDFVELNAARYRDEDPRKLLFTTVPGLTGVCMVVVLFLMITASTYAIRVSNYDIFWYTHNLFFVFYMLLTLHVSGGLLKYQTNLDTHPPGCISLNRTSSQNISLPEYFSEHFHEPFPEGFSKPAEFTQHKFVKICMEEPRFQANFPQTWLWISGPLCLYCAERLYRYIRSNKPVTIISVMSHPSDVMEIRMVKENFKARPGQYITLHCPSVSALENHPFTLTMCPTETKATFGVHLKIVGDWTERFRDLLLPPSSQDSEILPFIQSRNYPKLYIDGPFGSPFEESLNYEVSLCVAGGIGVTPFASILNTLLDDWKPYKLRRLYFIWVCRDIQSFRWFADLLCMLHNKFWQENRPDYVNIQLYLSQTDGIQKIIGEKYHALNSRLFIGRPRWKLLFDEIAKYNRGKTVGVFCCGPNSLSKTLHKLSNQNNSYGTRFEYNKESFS

As to `C[C@@H]1CC[C@@H](C(=O)O)N[C@H]1c1cccc(N2CCOCC2)c1`, the composite z-score in [1] was -0.0449; in assay [6], 0.032; in [7], -0.273; in assay [8] it was 0.482; in assay [9] it was 0.944; in assay [10], 0.908. Further, the composite z-score in assay [12] is -0.0984. For the same molecule, the z-score was -0.538 (inactive) in [2]; -1.08 (inactive) in [3]; -0.974 (inactive) in [4]; -1.29 (inactive) in [5]; 0.563 (inactive) in assay [11]; -0.0136 (inactive) in [13]. For the same molecule, the z-score in assay [14] is 0.18 (inactive); in assay [15], 0.468 (inactive); in assay [16] it was 0.247 (inactive); in [17] it was 0.778; in assay [18] it was -0.438 (inactive); in assay [19], 0.65 (inactive). Also, the z-score in [20] is 0.252.

As for `CC(=O)OC[C@H]1O[C@H](CCON=C(C)CCN2CCCc3nc(C)c(C)cc32)C=C[C@@H]1OC(C)=O`, the composite z-score was found to be 0.166 in [1]; 0.426 in assay [6]; 0.0973 in assay [7]; 0.946 in assay [8]; 1.17 in assay [9]; 1 in [10]. The molecule also had a composite z-score in [12] of 0.0861. In addition, the z-score in assay [2] is 0.271 (inactive); in assay [3], -0.181 (inactive); in assay [4], 0.322 (inactive); in assay [5] it was 0.469 (inactive); in assay [11], 0.198 (inactive); in assay [13] it was 2.13 (inactive). The z-score in assay [14] is 1.25 (inactive); in assay [15], 0.872 (inactive); in [16] it was 0.489 (inactive); in [17] it was -1.17; in assay [18], 0.152 (inactive); in assay [19], 0.11 (inactive). Further, the z-score in assay [20] worked out at 0.207.

As to `Cc1cc(C)c(-c2cc([C@H](C)ON=C[C@@H](C)[C@H](OCc3ccccc3)C(C)C)on2)c(C)c1`, the composite z-score in assay [1] is -0.18; in assay [6], 0.0366; in assay [7], -0.242; in [8] it was -0.477; in assay [9], -0.273; in [10], -0.16. The molecule further showed a composite z-score in assay [12] of -0.0501. Moreover, the z-score in [2] was -0.295 (inactive); in assay [3] it was 1.45 (inactive); in assay [4] it was 0.0944 (inactive); in assay [5] it was -0.549 (inactive); in [11], -0.3 (inactive); in [13], 0.859 (inactive). The z-score in assay [14] was 0.541 (inactive); in assay [15], -0.831 (inactive); in assay [16], 0.195 (inactive); in [17], -0.408; in [18] it was -0.467 (inactive); in assay [19], -0.299 (inactive). In assay [20], this molecule came in with a z-score of -0.45.

As for `CO[C@@H]1COC(=O)[C@H](CCSC)NC(=O)CC=C[C@@H](C)COC(=O)[C@@H]2CCCN2C(=O)CC=C[C@H]1C`, the composite z-score in assay [1] was 0.186; in assay [6] it was -0.234; in [7], -0.024; in assay [8], 1.24; in assay [9], 0.785; in [10] it was 0.876. The composite z-score in [12] turned out to be 0.224. For the same molecule, the z-score in assay [2] is -0.501 (inactive); in [3], 0.277 (inactive); in [4] it was 0.0652 (inactive); in [5] it was -1.38 (inactive); in [11], -0.785 (inactive); in [13], 0.911 (inactive). Besides, the z-score in [14] was 0.727 (inactive); in [15] it was 0.537 (inactive); in assay [16], 0.354 (inactive); in assay [17], -0.235; in assay [18] it was -2.15 (inactive); in assay [19], -0.045 (inactive). The molecule further came in with a z-score in assay [20] of 0.887.
